We go through five targets from the supplement of paper PMC10849652.

Targets with a hit are over-represented here; the source holds about 8,800 in all. About 0.5% of all pairs of compound and target were hits. Values without a mark were called inactive.

Test in all cases: log2 fold change, soluble protein after heating vs DMSO (PISA); higher = thermal stabilisation; K562 lysate, 10 uM; active = over 0.2 and 3.5 SD of the protein, either way, in both replicates (recomputed)
Compound in one experiment: CCCS(=O)(=O)Nc1ccc(F)c(C(=O)c2c[nH]c3ncc(-c4ccc(Cl)cc4)cc23)c1F [vemurafenib]
Summed up:
(§1)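 Log-two fold change in thermal stability relative to solvent controls is reported from duplicates. For each sample, crude K562 extract from dounce-homogenised pellets in PBS pH 7.4 with 1 mM MgCl2, at 1 mg/mL protein, was treated with 10 μM compound for 30 min. Aliquots heated for 3 min across 48°C-58°C were pooled, brought to 0.5% NP-40 at 4°C and cleared at 21,000xg for 90 min. The supernatant was quantified by TMTpro 16plex LC-MS/MS with channel sums equalised.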

Compound in experiment [1]: CCCS(=O)(=O)Nc1ccc(F)c(C(=O)c2c[nH]c3ncc(Cl)cc23)c1F
Summed up: as §1

Compound in another experiment: CCN(CCCOc1ccc2c(Nc3cc(CC(=O)Nc4cccc(F)c4)[nH]n3)ncnc2c1)CCOP(=O)(O)O [barasertib]
The method, boiled down: as §1

Compound in experiment [2]: CC[C@@H]1C(=O)N(C)c2cnc(Nc3ccc(C(=O)NC4CCN(C)CC4)cc3OC)nc2N1C1CCCC1
Summed up: as §1

Compound in the next experiment: CC[C@@H]1C(=O)N(C)c2cnc(Nc3ccc(C(=O)N[C@H]4CC[C@H](N5CCN(CC6CC6)CC5)CC4)cc3OC)nc2N1C(C)C [volasertib]
Summed up: as §1

Compound in experiment [3]: CCn1c(C(=O)N(C2CC2)C2CC2)cc2c3c(ncn3C)c(Nc3cc(C)n(C)n3)nc21
Summed up: as §1

Compound in experiment [4]: CCn1cc(-c2ccnc3[nH]c(-c4cccc(CN(C)C)c4)cc23)c(-c2ccc(NC(=O)N(C)C)cc2)n1
The method, boiled down: as §1

Compound in experiment [5]: CN1CCC(CNc2ccc3ncc(-c4cccc(OC(F)(F)F)c4)n3n2)CC1
Summed up: as §1

Compound in a further experiment: CN1CCN(CCOc2cc(OC3CCOCC3)c3c(Nc4c(Cl)ccc5c4OCO5)ncnc3c2)CC1 [saracatinib]
Summed up:
as §1

Compound in a further experiment: CN1CCN(c2nc(C3=C(c4c[nH]c5ccccc45)C(=O)NC3=O)c3ccccc3n2)CC1 [sotrastaurin]
Summed up:
as §1

Compound in the next experiment: CN1CC[C@H](c2c(O)cc(O)c3c(=O)cc(-c4ccccc4Cl)oc23)[C@H](O)C1 [alvocidib]
The method, boiled down:
as §1

Compound in a further experiment: CN1CCc2c(c3ccccc3n2Cc2ccc(C(=O)NO)cc2)C1 [Tubastatin A]
Summed up:
as §1

Compound in experiment [6]: CNC(=O)C1=CC=CC=C1NC2=NC(=NC=C2Cl)NC3=C(C=C(C=C3)N4CCOCC4)OC
Summed up: as §1

Compound in the next experiment: CNC(=O)c1ccc(Nc2ncc(C(F)(F)F)c(NCc3nccnc3N(C)S(C)(=O)=O)n2)cc1 [defactinib]
The method, boiled down:
as §1

Compound in experiment [7]: CNc1nc(-c2ccc3c(N)n[nH]c3c2)cc(N2C[C@@H](C(=O)NC3CCCCC3)CC[C@H]2C)n1
The method, boiled down:
as §1

Compound in a further experiment: COC(=O)N[C@@H](C)CNc1nccc(-c2cn(C(C)C)nc2-c2cc(Cl)cc(NS(C)(=O)=O)c2F)n1 [encorafenib]
The method, boiled down:
as §1

Compound in experiment [8]: COC(=O)[C@H](CCSC)NC(=O)C1=C(C=C(C=C1)NC[C@H](CS)N)C2=CC=CC=C2
Summed up: as §1

Compound in a further experiment: COc1cc(Nc2ncc3c(n2)-c2ccc(Cl)cc2C(c2c(F)cccc2OC)=NC3)ccc1C(=O)O [alisertib]
The method, boiled down: as §1

Compound in experiment [9]: COc1cc2nc(-c3cc(F)ccc3O)nc(N[C@@H]3CNC[C@H]3C(C)(C)O)c2cc1OC
The method, boiled down:
as §1

Compound in another experiment: COc1cc2ncnc(Nc3ccc(F)c(Cl)c3)c2cc1OCCCN1CCOCC1 [gefitinib]
The method, boiled down: as §1

UniProt Q9BQ69, sequence (Q9BQ69 whole entry, looked up): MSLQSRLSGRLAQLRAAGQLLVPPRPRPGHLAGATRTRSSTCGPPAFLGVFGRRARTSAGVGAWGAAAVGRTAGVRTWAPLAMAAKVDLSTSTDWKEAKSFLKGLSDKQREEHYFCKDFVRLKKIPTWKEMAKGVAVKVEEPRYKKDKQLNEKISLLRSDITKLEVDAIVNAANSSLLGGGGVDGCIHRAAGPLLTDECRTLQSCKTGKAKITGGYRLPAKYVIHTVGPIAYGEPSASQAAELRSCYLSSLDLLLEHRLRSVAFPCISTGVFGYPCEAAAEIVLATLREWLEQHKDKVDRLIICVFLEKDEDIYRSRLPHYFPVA
UniProt O95819, sequence (O95819 whole entry, looked up): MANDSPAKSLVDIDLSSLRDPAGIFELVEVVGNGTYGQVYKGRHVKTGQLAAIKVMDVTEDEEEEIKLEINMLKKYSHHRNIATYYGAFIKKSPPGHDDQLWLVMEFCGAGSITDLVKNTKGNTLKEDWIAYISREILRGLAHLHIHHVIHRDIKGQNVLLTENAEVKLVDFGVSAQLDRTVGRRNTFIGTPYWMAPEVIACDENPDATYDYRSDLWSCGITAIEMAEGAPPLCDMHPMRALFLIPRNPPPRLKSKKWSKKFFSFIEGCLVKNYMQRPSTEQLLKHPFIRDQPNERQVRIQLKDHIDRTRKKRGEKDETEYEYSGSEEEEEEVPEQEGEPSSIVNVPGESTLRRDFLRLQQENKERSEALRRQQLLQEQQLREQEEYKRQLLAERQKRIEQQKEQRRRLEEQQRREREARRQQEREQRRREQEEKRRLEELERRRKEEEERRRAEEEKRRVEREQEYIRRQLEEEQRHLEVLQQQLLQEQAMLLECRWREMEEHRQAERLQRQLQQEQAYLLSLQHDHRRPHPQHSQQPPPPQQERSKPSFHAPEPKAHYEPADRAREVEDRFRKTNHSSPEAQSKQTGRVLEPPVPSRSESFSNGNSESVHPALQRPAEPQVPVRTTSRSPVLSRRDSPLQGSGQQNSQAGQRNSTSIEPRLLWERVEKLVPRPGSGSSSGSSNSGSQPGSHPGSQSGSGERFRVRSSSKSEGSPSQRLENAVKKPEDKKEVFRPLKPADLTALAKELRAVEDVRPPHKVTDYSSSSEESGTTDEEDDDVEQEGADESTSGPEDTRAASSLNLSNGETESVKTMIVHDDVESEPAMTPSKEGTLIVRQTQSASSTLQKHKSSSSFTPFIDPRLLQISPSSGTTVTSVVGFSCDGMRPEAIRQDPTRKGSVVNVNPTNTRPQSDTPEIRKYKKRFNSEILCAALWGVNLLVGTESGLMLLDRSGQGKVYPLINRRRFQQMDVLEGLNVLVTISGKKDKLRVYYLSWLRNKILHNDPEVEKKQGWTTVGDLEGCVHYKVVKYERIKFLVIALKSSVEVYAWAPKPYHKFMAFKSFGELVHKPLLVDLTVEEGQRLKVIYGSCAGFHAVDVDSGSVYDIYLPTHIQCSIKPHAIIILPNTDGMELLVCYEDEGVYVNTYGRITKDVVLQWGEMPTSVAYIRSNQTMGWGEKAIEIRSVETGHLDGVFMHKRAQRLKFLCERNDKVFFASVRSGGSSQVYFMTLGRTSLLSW
UniProt O14880, sequence (O14880 whole entry, looked up): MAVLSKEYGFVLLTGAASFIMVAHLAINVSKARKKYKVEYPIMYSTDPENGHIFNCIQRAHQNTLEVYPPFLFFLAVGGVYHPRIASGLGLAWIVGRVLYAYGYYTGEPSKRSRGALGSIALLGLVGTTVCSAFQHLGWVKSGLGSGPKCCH
UniProt P36507, sequence (P36507 whole entry, looked up): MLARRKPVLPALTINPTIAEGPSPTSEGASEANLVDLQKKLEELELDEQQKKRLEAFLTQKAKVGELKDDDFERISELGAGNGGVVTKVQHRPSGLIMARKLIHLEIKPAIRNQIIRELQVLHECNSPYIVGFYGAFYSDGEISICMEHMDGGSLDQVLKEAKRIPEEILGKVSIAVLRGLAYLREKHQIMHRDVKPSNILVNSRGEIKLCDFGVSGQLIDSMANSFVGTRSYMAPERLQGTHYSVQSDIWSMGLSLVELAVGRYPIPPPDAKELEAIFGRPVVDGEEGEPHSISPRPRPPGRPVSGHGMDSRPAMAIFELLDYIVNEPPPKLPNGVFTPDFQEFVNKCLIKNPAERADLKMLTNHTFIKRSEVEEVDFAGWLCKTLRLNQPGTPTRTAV

In the case of MACROD1 (UniProt Q9BQ69), the log2 fold change was 0.016 with vemurafenib; 0.043 in [1]; -0.002 in the experiment with barasertib; 0.033 in experiment [2]; -0.015 with volasertib; -0.012 in experiment [3]. Further, the log2 fold change in experiment [4] is -0.043; in experiment [5] it was -0.014; with saracatinib, 0.008; with sotrastaurin it was 0.002; with alvocidib, 0.12; with Tubastatin A, -0.104. The log2 fold change in experiment [6] is 0.012; with defactinib, 0.039; in experiment [7], 0.015; in the experiment with encorafenib it was 0.029; in experiment [8], -0.074; with alisertib it was -0.037. Moreover, the figures for the log2 fold change (in experiment [9]; with gefitinib) were -0.001 and 0.033, respectively.

Consider MAP2K2 (UniProt P36507), for which the log2 fold change with vemurafenib is 0.224; in [1], 0.184; in the experiment with barasertib, 0.026; in [2], -0.076; with volasertib, -0.089; in [3] it was 0.008. Also, the log2 fold change is 0.252 in [4]; -0.047 in [5]; 0.093 in the experiment with saracatinib; -0.002 with sotrastaurin; 0.022 in the experiment with alvocidib; -0.026 in the experiment with Tubastatin A. Besides, the log2 fold change is 0.198 in experiment [6]; 0.036 with defactinib; 0.015 in [7]; -0.046 with encorafenib; -0.006 in experiment [8]; -0.013 in the experiment with alisertib. The results for the log2 fold change (in [9]; with gefitinib) were 0.009 and -0.013, respectively.

For the target MGST3 (UniProt O14880), the log2 fold change in the experiment with vemurafenib is 0.012; in experiment [1], 0.01; with barasertib, -0.056; in [2], 0.078; in the experiment with volasertib it was 0.076; in experiment [3], 0.006. Further, the log2 fold change in experiment [4] was 0.286 (active); in experiment [5] it was -0.082; with saracatinib it was -0.017; in the experiment with sotrastaurin it was -0.015; in the experiment with alvocidib it was 0.071; with Tubastatin A, 0.043. For the same target, the log2 fold change in experiment [6] was 0.054; in the experiment with defactinib it was 0; in [7] it was 0.029; with encorafenib it was -0.04; in experiment [8], 0.052; with alisertib, 0.026. For the same target, the values for the log2 fold change (in experiment [9]; with gefitinib) were -0.005 and -0.038, respectively.

MAP4K4 isoform 3 (UniProt O95819): the log2 fold change in the experiment with vemurafenib is -0.185; in [1] it was -0.119; with barasertib, -0.029; in experiment [2] it was -0.071; in the experiment with volasertib, 0.011; in [3], -0.011. Besides, the log2 fold change in [4] was 0.169; in experiment [5], -0.158; in the experiment with saracatinib it was 0.082; in the experiment with Tubastatin A, -0.016; in experiment [6], -0.028; in the experiment with defactinib, 0.03. In addition, the log2 fold change in [7] was -0.08; with encorafenib, -0.075; in [8], -0.014; in [9], 0.035; in the experiment with gefitinib, -0.051.

Consider MRPL35 (UniProt Q9NZE8), for which the log2 fold change with vemurafenib is 0.091; in experiment [1], -0.001; with barasertib it was 0.021; with volasertib, 0.013; in experiment [3], 0.005; in experiment [4], -0.124. In addition, the log2 fold change in experiment [5] is -0.011; in the experiment with saracatinib it was 0.04; in the experiment with sotrastaurin, -0.019; with alvocidib it was 0.057; with Tubastatin A, -0.226; in experiment [6], 0.01. Further, the log2 fold change with defactinib is 0.014; in experiment [7], 0.033; with alisertib, 0.01; in experiment [9], -0.072; with gefitinib, 0.009.
